From the supplement of paper PMC8975748
Counter-ions that a name gives are not always drawn. ± gives the standard deviation of the averaged measurements.

What was measured:
[1] = tested on: Saccharomyces cerevisiae BY4741 SeMeCo community; experiment: mean cell size (pixel area) (pixels); higher = larger cells; settings: 10 µM; 24 h; SM minimal medium
Method in brief: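 Yeast cells were fixed with paraformaldehyde, imaged by automated confocal microscopy and analysed in Harmony to obtain mean cell pixel area per well. They came from a four-plasmid fluorescent Saccharomyces cerevisiae BY4741 community, each plasmid complementing one auxotrophy and carrying a fluorescent marker. Before imaging, 70 µl of culture at OD600 = 0.3 was incubated for 24 h in SM medium in 384-well plates predosed acoustically with drug (final 10 µM). Values are means of 3 replicates. Same SeMeCo high-content imaging drug screen: Selleck FDA-approved drugs at 10 µM, 24 h in SM medium, 384-well plates, 3 replicates.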

[2] = tested on: Saccharomyces cerevisiae BY4741 SeMeCo community; experiment: z-score of prototroph abundance vs DMSO median; higher = larger share of this subpopulation than in DMSO controls; settings: 10 µM; 24 h; SM minimal medium; subpopulation (auxotrophy): Prototroph
Method in brief: (§1)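 Cells of a Saccharomyces cerevisiae BY4741 community, carrying four plasmids that each restored one auxotrophy and encoded a distinct fluorescent protein, were pre-grown overnight to OD600 1.0 and diluted to 0.3. A 70 µl volume was added to 384-well plates acoustically predosed with library drugs (10 µM final) and grown 24 h in minimal SM medium. After paraformaldehyde fixation, automated confocal microscopy was used, with single-auxotroph fluorescent strains for thresholds and autofluorescence correction. The abundance of each subpopulation was scored as a z-score against the vehicle-well median.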

[3] = tested on: Saccharomyces cerevisiae BY4741 SeMeCo community; experiment: z-score of subpopulation abundance vs DMSO median, subpopulation auxotrophic for M; higher = larger share of this subpopulation than in DMSO controls; settings: 10 µM; 24 h; SM minimal medium; subpopulation (auxotrophy): M
Method in brief: as §1

[4] = tested on: Saccharomyces cerevisiae BY4741 SeMeCo community; experiment: z-score of subpopulation abundance vs DMSO median, subpopulation auxotrophic for L; higher = larger share of this subpopulation than in DMSO controls; settings: 10 µM; 24 h; SM minimal medium; subpopulation (auxotrophy): L
Method in brief: as §1

[5] = tested on: Saccharomyces cerevisiae BY4741 SeMeCo community; experiment: z-score of subpopulation abundance vs DMSO median, subpopulation auxotrophic for U; higher = larger share of this subpopulation than in DMSO controls; settings: 10 µM; 24 h; SM minimal medium; subpopulation (auxotrophy): U
Method in brief: as §1

[6] = tested on: Saccharomyces cerevisiae BY4741 SeMeCo community; experiment: z-score of subpopulation abundance vs DMSO median, subpopulation auxotrophic for H; higher = larger share of this subpopulation than in DMSO controls; settings: 10 µM; 24 h; SM minimal medium; subpopulation (auxotrophy): H
Method in brief: as §1

[7] = tested on: Saccharomyces cerevisiae BY4741 SeMeCo community; experiment: z-score of subpopulation abundance vs DMSO median, subpopulation auxotrophic for LM; higher = larger share of this subpopulation than in DMSO controls; settings: 10 µM; 24 h; SM minimal medium; subpopulation (auxotrophy): LM
Method in brief: as §1

[8] = tested on: Saccharomyces cerevisiae BY4741 SeMeCo community; experiment: z-score of subpopulation abundance vs DMSO median, subpopulation auxotrophic for HM; higher = larger share of this subpopulation than in DMSO controls; settings: 10 µM; 24 h; SM minimal medium; subpopulation (auxotrophy): HM
Method in brief: as §1

[9] = tested on: Saccharomyces cerevisiae BY4741 SeMeCo community; experiment: z-score of subpopulation abundance vs DMSO median, subpopulation auxotrophic for HU; higher = larger share of this subpopulation than in DMSO controls; settings: 10 µM; 24 h; SM minimal medium; subpopulation (auxotrophy): HU
Method in brief: as §1

[10] = tested on: Saccharomyces cerevisiae BY4741 SeMeCo community; experiment: z-score of subpopulation abundance vs DMSO median, subpopulation auxotrophic for UM; higher = larger share of this subpopulation than in DMSO controls; settings: 10 µM; 24 h; SM minimal medium; subpopulation (auxotrophy): UM
Method in brief: as §1

[11] = tested on: Saccharomyces cerevisiae BY4741 SeMeCo community; experiment: z-score of subpopulation abundance vs DMSO median, subpopulation auxotrophic for HL; higher = larger share of this subpopulation than in DMSO controls; settings: 10 µM; 24 h; SM minimal medium; subpopulation (auxotrophy): HL
Method in brief: as §1

[12] = tested on: Saccharomyces cerevisiae BY4741 SeMeCo community; experiment: z-score of subpopulation abundance vs DMSO median, subpopulation auxotrophic for HLU; higher = larger share of this subpopulation than in DMSO controls; settings: 10 µM; 24 h; SM minimal medium; subpopulation (auxotrophy): HLU
Method in brief: as §1

[13] = tested on: Saccharomyces cerevisiae BY4741 SeMeCo community; experiment: z-score of subpopulation abundance vs DMSO median, subpopulation auxotrophic for HLM; higher = larger share of this subpopulation than in DMSO controls; settings: 10 µM; 24 h; SM minimal medium; subpopulation (auxotrophy): HLM
Method in brief: as §1

[14] = tested on: Saccharomyces cerevisiae BY4741 SeMeCo community; experiment: z-score of subpopulation abundance vs DMSO median, subpopulation auxotrophic for HUM; higher = larger share of this subpopulation than in DMSO controls; settings: 10 µM; 24 h; SM minimal medium; subpopulation (auxotrophy): HUM
Method in brief: as §1

[15] = tested on: Saccharomyces cerevisiae BY4741 SeMeCo community; experiment: z-score of subpopulation abundance vs DMSO median, subpopulation auxotrophic for LUM; higher = larger share of this subpopulation than in DMSO controls; settings: 10 µM; 24 h; SM minimal medium; subpopulation (auxotrophy): LUM
Method in brief: as §1

[16] = tested on: Saccharomyces cerevisiae BY4741 SeMeCo community; experiment: z-score of subpopulation abundance vs DMSO median, subpopulation auxotrophic for HLUM; higher = larger share of this subpopulation than in DMSO controls; settings: 10 µM; 24 h; SM minimal medium; subpopulation (auxotrophy): HLUM
Method in brief: as §1

[17] = tested on: Saccharomyces cerevisiae BY4741 SeMeCo community; experiment: z-score of subpopulation abundance vs DMSO median, subpopulation auxotrophic for LU; higher = larger share of this subpopulation than in DMSO controls; settings: 10 µM; 24 h; SM minimal medium; subpopulation (auxotrophy): LU
Method in brief: as §1

Structure (SMILES) | mean cell size [1] | z-score of prototroph abundance [2] | z-score of subpopulation abundance [3] | z-score of subpopulation abundance [4] | z-score of subpopulation abundance [5] | z-score of subpopulation abundance [6] | z-score of subpopulation abundance [7] | z-score of subpopulation abundance [8] | z-score of subpopulation abundance [9] | z-score of subpopulation abundance [10] | z-score of subpopulation abundance [11] | z-score of subpopulation abundance [12] | z-score of subpopulation abundance [13] | z-score of subpopulation abundance [14] | z-score of subpopulation abundance [15] | z-score of subpopulation abundance [16] | z-score of subpopulation abundance [17]
N#Cc1ccc(Oc2ccc3c(c2)COB3O)cc1 [Crisaborole (AN2728)] | 12.3 ± 0.19 | -3.53 | -1.21 | 2.57 | 0.49 | 7.63 | 2.61 | 0.93 | 3.15 | -0.21 | 5.69 | 6.18 | 3.78 | 1.2 | 3.54 | 5.38 | –
Oc1c(Cl)cc(Cl)c(Cl)c1Cc1c(O)c(Cl)cc(Cl)c1Cl [Hexachlorophene] | 12.08 ± 0.11 | -5.27 | 0.14 | – | 0.01 | 7.09 | 1.88 | 9.29 | 4.22 | 5.02 | 3.85 | 1.13 | – | 14 | 2.37 | 7.77 | -0.56
Cc1nc(Nc2ccc(F)cc2)nc(N2CCc3ccccc3C2C)c1C (stereo unspecified) [Revaprazan Hydrochloride] | 11.4 ± 0.18 | -0.48 | -0.84 | 0.02 | 0.73 | 1 | 0.05 | -0.33 | 0.79 | 1.11 | – | -0.07 | -0.32 | 0.45 | 0.27 | 0.14 | –
CC[C@@]1(O)C(=O)OCc2c1cc1n(c2=O)Cc2cc3cc(O)ccc3nc2-1 [Hydroxy Camptothecine] | 12.5 ± 0.14 | 1.27 | 3.88 | – | – | 3.18 | – | 3.39 | -4.32 | -4.43 | 2.22 | -1.2 | 1.86 | – | -1.35 | 0.8 | -3.85
CC(C)NNC(=O)c1ccncc1 [Iproniazid] | 12.4 ± 0.22 | -0.56 | -0.2 | – | 1.2 | 0.01 | 0.08 | -0.24 | 0.46 | 0.66 | -0.1 | 0.8 | – | 0.2 | 0.03 | 0.07 | 1.04
CC1(C)S[C@@H]2[C@H](NC(=O)[C@H](N)c3ccc(O)cc3)C(=O)N2[C@H]1C(=O)O [Amoxicillin Sodium] | 12.5 ± 0.31 | 0.37 | 0.97 | – | -0.06 | -0.8 | -1.17 | -0.22 | -0.71 | -0.03 | -1.14 | -0.65 | – | -0.13 | -0.05 | – | -0.7
CCCCCCCCN=C(N)NC(N)=NCc1ccc(Cl)c(Cl)c1 [Olanexidine Hydrochloride semihydrate] | 9.82 ± 0.35 | – | -3.65 | – | -3.91 | – | -0.77 | 13.8 | 5.71 | 12.2 | 11.1 | 5.73 | 72.9 | – | 21.6 | 213 | 2.95
Cc1ncc([N+](=O)[O-])n1CC(C)O (stereo unspecified) [Secnidazole] | 12.4 ± 0.14 | -0.48 | -0.32 | -0.91 | 1.82 | – | -0.67 | -0.21 | 0.82 | – | – | 0.35 | -0.55 | 0.55 | -0.06 | -0.46 | –
CC(C)COc1ccc(CNC(=O)N(Cc2ccc(F)cc2)C2CCN(C)CC2)cc1 [Pimavanserin] | 12.4 ± 0.25 | -0.05 | 1.1 | – | – | -0.39 | -0.48 | -0.22 | 1.4 | -0.58 | 0.41 | -0.54 | – | -0.82 | -0.56 | -0.3 | 0.32
CN(C)CCc1c[nH]c2ccc(C[C@H]3COC(=O)N3)cc12 [Zolmitriptan] | 12.5 ± 0.18 | 0.27 | -0.23 | 0.2 | -0.08 | -0.77 | -0.12 | -1.06 | -1.01 | -0.65 | – | 0.09 | -0.12 | -0.45 | -0.64 | 0.15 | –
CCc1cc(C(N)=S)ccn1 [Ethionamide] | 12.45 ± 0.074 | 0.06 | 0.23 | – | -0.01 | 0.59 | 0.32 | 0.03 | – | 0.25 | -0.03 | -0.14 | -0.28 | – | -0.07 | – | 0.05
CN(C)CCOc1ccc(/C(=C(/CCCl)c2ccccc2)c2ccccc2)cc1 [Toremifene Citrate] | – | – | -0.37 | 0.06 | 0.79 | 2.17 | 0.69 | 0.66 | 2.51 | 0.54 | 1.37 | 1.1 | 1.44 | 0.27 | 0.81 | -0.23 | –
COc1ccc(NS(=O)(=O)c2ccc(N)cc2)nn1 [Sulfamethoxypyridazine] | 12.2 ± 0.35 | – | -0.66 | -0.07 | – | – | -0.89 | -0.15 | -0.08 | 0.13 | -1.05 | -0.41 | -1.06 | – | -0.72 | -0.55 | –
CC1(C)S[C@@H]2[C@H](NC(=O)Cc3ccccc3)C(=O)N2[C@H]1C(=O)O [Benzylpenicillin potassium] | – | – | -0.08 | 0.24 | 0.62 | -0.83 | – | -0.39 | -0.05 | -0.02 | -0.23 | 0.89 | 0.2 | 0.17 | 0.72 | – | –
NC(=O)Cc1cccc(C(=O)c2ccccc2)c1N [Nepafenac] | 12.3 ± 0.27 | 0.25 | 0.62 | 1.39 | – | – | 1.58 | – | -1.05 | -0.53 | 0.69 | 0.04 | -0.23 | -0.01 | 0.29 | 0.1 | –
C1N2CN3CN1CN(C2)C3 [Methenamine] | – | -0.97 | 0.26 | -0.63 | 0.59 | 0.28 | 0.49 | 1.35 | 0.2 | 0.8 | – | -0.02 | 0.4 | 0.39 | 0.29 | -0.16 | –
